The results in this text go back to PubChem BioAssay AID1851 (National Center for Advancing Translational Sciences (NCATS), 2009).

Screen size: about 16,000 compounds; about 5,100 (32%) were called active. Not shown: some 25% with an inconclusive outcome. This is one part of the list. Values without a mark were called inactive. The call rests on the fitted dose curve; in most records, active means well fitted curve in the direction sought with a large enough effect; inconclusive means small, poorly fitted or top-dose-only effect, or effect the other way; inactive means no such curve, though single readings can be large or run the other way.

For orientation: AC50 means the concentration giving half of the maximal activity seen.
On the % scale 0 is the no-effect control and ±100 the full control effect.

For this assay, the target named is Cytochrome P450 3A4 (Homo sapiens) (UniProt P08684). Nature of the assay: Cytochrome panel assay with activity outcomes. As to conditions: recombinant CYP, pro-luciferin dealkylation, luminescence, p450-cyp3a4; series mostly up to 57.1 µM; activity, negative = inhibition: at the top concentration.
Sequence of Cytochrome P450 3A4 (Homo sapiens) (P08684 whole entry, looked up): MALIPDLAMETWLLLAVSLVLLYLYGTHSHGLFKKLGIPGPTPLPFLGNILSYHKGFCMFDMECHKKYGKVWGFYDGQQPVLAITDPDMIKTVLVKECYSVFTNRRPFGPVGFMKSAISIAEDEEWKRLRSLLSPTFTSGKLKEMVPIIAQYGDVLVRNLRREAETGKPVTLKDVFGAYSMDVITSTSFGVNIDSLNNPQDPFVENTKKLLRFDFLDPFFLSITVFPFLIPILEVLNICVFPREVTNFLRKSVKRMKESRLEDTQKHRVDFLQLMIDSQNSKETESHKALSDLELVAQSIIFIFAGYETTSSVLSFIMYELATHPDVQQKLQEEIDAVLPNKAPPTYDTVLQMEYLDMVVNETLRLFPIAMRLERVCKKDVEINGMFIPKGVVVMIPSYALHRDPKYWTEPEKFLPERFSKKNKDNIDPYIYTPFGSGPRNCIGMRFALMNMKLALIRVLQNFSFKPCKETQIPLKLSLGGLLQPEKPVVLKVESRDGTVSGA
Consider `Cc1ccc(NC(=O)CCN2C(=O)c3ccncc3C2=O)cc1`, for which the half-maximal activity concentration (AC50) is 8.91 µM (active). Same read-out and setting: as for `COc1ccccc1-c1nccc(NCc2cccc(C)c2)n1`, the figure is 6.31 µM (active). In the case of `CCCNC(=O)c1c(C)cc(=O)oc1C`, the “activity, negative = inhibition” value is -7.96%.

Turning to `O=C(O)CCC(O)=C1S(=O)(=O)OCCOS1(=O)=O`, the “activity, negative = inhibition” value was 2.08% [at 11.4 µM].

Take `O=S(=O)(O)CCCc1cccc2ccccc12`: the activity, negative = inhibition is -8.32% [at 11.4 µM]. Consider `O=S(=O)(O)c1ccc(N=Nc2ccc3c(S(=O)(=O)O)cccc3c2O)c2ccccc12`, for which the activity, negative = inhibition is -9.88% [at 11.4 µM]. Same read-out and setting: then `Cc1ccccc1C(=O)Nc1ccc(N2CCOCC2)nc1`, with -27.9%. With `O=C(CCC(=O)Nc1ccccc1)NNC(=O)c1cccs1`, the activity, negative = inhibition is 9.11% [at 2.29 µM]. On the same count and under the same terms, as for `CCOC(=O)c1ccccc1N/C=C1\CCCCC1=O`, the figure is -9.45% [at 11.4 µM]; as for `CN1CCN(/C=N/C2=C(C#N)C(c3ccccc3)C3=C(CC(C)(C)CC3=O)O2)CC1` (stereo not given), 1.82% [at 2.29 µM]; as for `C[C@@H]1[C@H]2CC[C@@H]3[C@@H]4CC=C5C[C@@H](N(C)C)CC[C@]5(C)[C@@H]4CC[C@@]32CN1C`, 8.89% [at 25.6 µM]. In the case of `O=C(N/N=C/c1cccc([N+](=O)[O-])c1)c1cc2c(ccc3ccccc32)o1`, the activity, negative = inhibition was -7.91% [at 2.29 µM]. Turning to `CC12CCC(C(=O)Nc3cccc4ccccc34)(C1Br)C2(C)C` (stereo not given), the AC50 is 11.2 µM (active). Still for that read-out and setting: then `NC(=O)c1ccccc1-c1nc(-n2ccnc2)c2ccccc2n1`, with 3.98 µM (active). As for `CS(=O)(=O)N1CCC2(CC1)CN(Cc1nccs1)C2`, the “activity, negative = inhibition” value is 7.56%. Same read-out and setting: as for `C[C@@H](C[C@H](N)C(=O)O)C(=O)O`, the figure is -6.03% [at 11.4 µM].

With `COc1ccccc1CNC(=O)C/C(C)=N/NC(=O)Cc1ccccc1`, the AC50 was 7.94 µM (active). Still for that read-out and setting: as for `COC(=O)C/C=C\[C@@H](C)[C@@H](/C=N\OCC[C@H]1C=C[C@H](OC(C)=O)[C@@H](COC(C)=O)O1)NS(=O)(=O)c1ccc(C)cc1`, the figure is 3.98 µM (active). As to `CC(=O)Nc1ccc2c(c1)OCCO2`, the “activity, negative = inhibition” value was 8.82%. With `CN1CCN(c2ncncc2-c2ccoc2)CC1`, the concentration at half-maximal activity (AC50) is 7.94 µM (active).

`O=C(Nc1ccc(Nc2ccc3c(c2)C(=O)c2ccccc2C3=O)c2c1C(=O)c1ccccc1C2=O)c1ccccc1`: the “activity, negative = inhibition” value was -7.98% [at 11.4 µM]. `O=C(O)CC1(CC(=O)O)Nc2ccccc2SC1=O`: the activity, negative = inhibition was -8.21% [at 11.4 µM]. For the compound `Cc1ccc(-c2cc(-c3nnc(SCC(=O)NC(C)C(C)C)n3N)c3ccccc3n2)cc1` (stereo not given), the half-maximal activity concentration (AC50) was 14.1 µM (active). The same measure, in the same setting: as for `COc1cc(O)oc1C=Nc1ccc(C(F)(F)F)cc1`, the figure is 8.91 µM (active). Turning to `C/C(CCN1CCc2nc(-c3ccccc3)c(-c3ccccc3)cc2C1)=N\OC[C@@H](O)COCc1ccco1`, the AC50 is 3.16 µM (active).

On to `COc1cccc(CSc2nnc(C(F)(F)F)n2Cc2ccc(F)cc2)c1`, for which the half-maximal activity concentration (AC50) was 28.2 µM (active).

For the compound `NCC[C@H](O)C(=O)N[C@H]1C[C@@H](N)[C@@H](O[C@H]2O[C@@H](CN)[C@@H](O)[C@@H](O)[C@@H]2O)[C@@H](O)[C@@H]1O[C@H]1O[C@@H](CO)[C@@H](O)[C@@H](N)[C@@H]1O`, the activity, negative = inhibition is -8.79% [at 25.6 µM].

Turning to `C/C(CCC(=O)OC[C@@H]1O[C@H](C#Cc2ccccc2)C=C[C@@H]1Oc1ccc(C)cc1)=N/O[C@@H](C)CN1CCCc2nc(C)c(C)cc21`, the AC50 is 3.98 µM (active). For `CN(C)S(=O)(=O)Oc1ccsc1C(=O)Nc1ccc(Cl)cc1`, the half-maximal activity concentration (AC50) is 15.8 µM (active). `CCOC(=O)CN(C(=O)CCC(=O)Nc1cc(C)on1)C(C(=O)NC1CCCC1)c1cccnc1` (stereo not given): the activity, negative = inhibition is -13% [at 2.29 µM].

Take `CC(=O)N1CCC2(CC1)CN(c1ccncc1)C2`: the “activity, negative = inhibition” value was -1.4%.

Turning to `Cc1cc(C(=O)N[C@@H](c2ccccc2)[C@]2(C)C[C@H]2[C@@H](C)C(=O)Nc2ccc3ccccc3c2)n(C)n1`, the half-maximal activity concentration (AC50) was 0.794 µM (active). With `C[C@H](NC(=O)Cn1cncn1)c1ccccc1`, the “activity, negative = inhibition” value was 9.64%. For the compound `O=C(Nc1nnc(SCc2c(Cl)cccc2Cl)s1)C1CCCO1` (stereo not given), the AC50 is 12.6 µM (active). Turning to `O=c1cnc2cnc(Oc3ccccc3)nc2n1CCc1ccccc1`, the “activity, negative = inhibition” value was -22.3%. In the case of `Cc1ccc(S(=O)(=O)N/N=C/c2cccn2-c2ccc(Cl)cc2)cc1`, the AC50 was 10 µM (active). On to `CN(C)C(=O)CCc1nc(-c2ccc(C(C)(C)C)cc2)no1`, for which the AC50 entry was “inactive”. On the same count and under the same terms, as for `O=C(CN1C(=O)NC2(CCCCCC2)C1=O)N1CCN(S(=O)(=O)c2ccc(Cl)cc2)CC1`, the figure is 6.31 µM (active).

As for `CC(C)[C@H]1C(=O)C(C(N)=O)=C(O)[C@]2(O)C(=O)C3=C(O)c4c(O)ccc(N(C)C)c4C[C@H]3C[C@@H]12`, the “activity, negative = inhibition” value is 3.01%.

Turning to `O=C1[C@H]2CCn3c(=O)n(-c4ccccc4)c(=O)n3[C@H]2[C@H](O)[C@H]2O[C@@H]12`, the “activity, negative = inhibition” value was -11.9% [at 11.4 µM]. For `FC(F)(F)c1cc(-c2ccco2)nc(NCc2cccs2)n1`, the half-maximal activity concentration (AC50) was 25.1 µM (active). Take `COc1ccc(C=O)cc1COc1ccc(C)cc1[N+](=O)[O-]`: the AC50 result was “inactive”.

Consider `COc1cccc(-c2cc(=O)c3ccccc3o2)c1N`, for which the AC50 was 7.94 µM (active).

`COc1cc(/C=N/NC(N)=O)c(Br)cc1OCC(=O)Nc1ccccc1C`: the AC50 is 3.55 µM (active). For `Cc1noc(C)c1-c1ccc2ncnc(NCc3cccs3)c2c1`, the AC50 was 10 µM (active).
